In paper PMC7862700, “An all-to-all approach to the identification of sequence-specific readers for epigenetic DNA modifications on cytosine”:

Legend:
Assay in all cases: DAPPL (digital affinity profiling via proximity ligation, sequencing); 10 mM Tris-HCl pH 7.5, 50 mM NaCl, 1 mM DTT, 4% glycerol, room temperature, 30 min; GST-TFs on glutathione beads, 16-mer random dsDNA library, 0.1% formaldehyde crosslink after washing; high values mean tight binding
Conditions in all cases: protein: recombinant; tags: N-terminal GST; dsDNA, one strand shown
ERF = molecular target: T1, ERF (Homo sapiens, UniProt P50548 1-548)
T1 sequence: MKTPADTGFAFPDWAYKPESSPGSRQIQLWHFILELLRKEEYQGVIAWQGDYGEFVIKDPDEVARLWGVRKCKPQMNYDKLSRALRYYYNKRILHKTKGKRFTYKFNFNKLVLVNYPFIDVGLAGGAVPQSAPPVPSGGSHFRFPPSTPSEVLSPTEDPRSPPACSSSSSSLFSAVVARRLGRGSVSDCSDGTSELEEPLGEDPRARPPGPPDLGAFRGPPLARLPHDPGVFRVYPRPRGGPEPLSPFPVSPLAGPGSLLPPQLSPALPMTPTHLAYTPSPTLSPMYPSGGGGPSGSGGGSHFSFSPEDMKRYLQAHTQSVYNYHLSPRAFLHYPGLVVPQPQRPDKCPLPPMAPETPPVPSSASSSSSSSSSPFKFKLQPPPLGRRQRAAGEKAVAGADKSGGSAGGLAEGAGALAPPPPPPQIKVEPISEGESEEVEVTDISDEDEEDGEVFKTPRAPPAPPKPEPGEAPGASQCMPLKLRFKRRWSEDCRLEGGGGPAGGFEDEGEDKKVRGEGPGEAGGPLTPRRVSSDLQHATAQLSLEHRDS
Method in brief: (§1)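 Human transcription factors carrying a GST fusion were produced in yeast, bound to glutathione beads, tagged with DNA barcodes and pooled together with a tag-only sample. Each pool was held with 200 nmole of a random double-stranded 16-mer DNA library in Tris/NaCl/DTT/glycerol buffer for 30 min at room temperature, then washed, crosslinked in 0.1% formaldehyde, proximity-ligated with BsaI/T4 ligase (1 h, 37 °C), PCR-amplified and sequenced on an Illumina NextSeq500. Binding signal is the read frequency of each hexamer for a given factor divided by its frequency in the tag-only sample.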

ETV3L = molecular target: T2, ETV3L (Homo sapiens, UniProt Q6ZN32 1-361)
T2 sequence: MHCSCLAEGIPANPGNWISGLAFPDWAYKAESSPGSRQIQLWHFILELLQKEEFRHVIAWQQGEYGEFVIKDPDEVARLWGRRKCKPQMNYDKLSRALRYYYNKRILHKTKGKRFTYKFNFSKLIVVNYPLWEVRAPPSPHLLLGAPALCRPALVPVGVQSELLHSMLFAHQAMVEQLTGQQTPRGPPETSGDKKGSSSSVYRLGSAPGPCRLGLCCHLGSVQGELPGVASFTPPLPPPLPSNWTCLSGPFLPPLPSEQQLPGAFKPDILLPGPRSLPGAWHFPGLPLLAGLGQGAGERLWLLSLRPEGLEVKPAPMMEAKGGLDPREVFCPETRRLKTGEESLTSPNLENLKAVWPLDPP
Method in brief: as §1

ETS2 = molecular target: T3, ETS2 (Homo sapiens, UniProt P15036 1-469)
T3 sequence: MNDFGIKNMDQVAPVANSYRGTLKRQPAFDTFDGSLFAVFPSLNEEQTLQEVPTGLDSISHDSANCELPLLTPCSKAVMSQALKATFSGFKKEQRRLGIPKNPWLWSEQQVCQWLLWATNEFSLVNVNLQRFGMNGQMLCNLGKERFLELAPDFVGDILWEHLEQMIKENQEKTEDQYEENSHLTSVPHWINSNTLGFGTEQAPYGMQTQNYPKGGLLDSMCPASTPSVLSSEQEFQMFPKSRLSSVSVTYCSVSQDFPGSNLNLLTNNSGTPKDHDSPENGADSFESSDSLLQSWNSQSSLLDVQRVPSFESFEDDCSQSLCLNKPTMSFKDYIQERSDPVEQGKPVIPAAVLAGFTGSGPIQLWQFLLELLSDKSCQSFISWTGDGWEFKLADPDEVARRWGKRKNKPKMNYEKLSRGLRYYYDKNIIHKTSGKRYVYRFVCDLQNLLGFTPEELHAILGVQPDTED
Method in brief: as §1

SPDEF = molecular target: T4, SPDEF (Homo sapiens, UniProt O95238 1-335)
T4 sequence: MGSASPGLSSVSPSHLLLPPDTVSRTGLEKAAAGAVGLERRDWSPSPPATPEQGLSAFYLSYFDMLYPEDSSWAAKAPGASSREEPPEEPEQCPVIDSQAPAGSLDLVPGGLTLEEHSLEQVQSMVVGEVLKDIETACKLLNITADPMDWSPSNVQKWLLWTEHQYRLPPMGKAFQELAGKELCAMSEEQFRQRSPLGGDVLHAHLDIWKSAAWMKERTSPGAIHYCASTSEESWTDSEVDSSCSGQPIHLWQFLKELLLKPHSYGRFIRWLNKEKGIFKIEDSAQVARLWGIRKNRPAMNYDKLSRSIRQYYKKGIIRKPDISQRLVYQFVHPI
Method in brief: as §1

ETV7 = molecular target: T5, ETV7 (Homo sapiens, UniProt Q9Y603 1-341)
T5 sequence: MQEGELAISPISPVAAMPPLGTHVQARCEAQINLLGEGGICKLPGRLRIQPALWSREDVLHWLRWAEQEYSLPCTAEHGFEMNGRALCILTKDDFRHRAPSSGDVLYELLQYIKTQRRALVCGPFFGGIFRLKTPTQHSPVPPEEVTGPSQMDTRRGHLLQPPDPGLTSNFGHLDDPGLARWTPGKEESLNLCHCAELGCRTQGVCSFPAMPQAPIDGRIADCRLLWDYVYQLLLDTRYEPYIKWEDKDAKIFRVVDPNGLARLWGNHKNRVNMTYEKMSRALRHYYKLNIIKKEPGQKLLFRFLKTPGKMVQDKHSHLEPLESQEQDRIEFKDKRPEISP
Method in brief: as §1

ELF5 = molecular target: T6, ELF5 (Homo sapiens, UniProt Q9UKW6-2 1-255)
T6 sequence: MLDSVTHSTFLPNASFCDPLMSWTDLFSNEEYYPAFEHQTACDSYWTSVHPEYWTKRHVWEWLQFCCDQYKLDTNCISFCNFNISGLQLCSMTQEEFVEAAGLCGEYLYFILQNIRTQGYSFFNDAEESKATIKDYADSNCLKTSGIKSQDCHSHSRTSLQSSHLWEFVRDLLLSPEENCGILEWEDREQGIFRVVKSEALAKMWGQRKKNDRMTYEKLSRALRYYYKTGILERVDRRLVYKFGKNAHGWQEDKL
Method in brief: as §1

ETV3 = molecular target: T7, ETV3 (Homo sapiens, UniProt P41162-2 1-143)
T7 sequence: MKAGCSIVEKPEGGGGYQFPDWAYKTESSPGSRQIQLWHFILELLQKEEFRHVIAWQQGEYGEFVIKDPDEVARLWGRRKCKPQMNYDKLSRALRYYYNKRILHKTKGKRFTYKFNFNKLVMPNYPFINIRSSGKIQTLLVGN
Method in brief: as §1

ETV6 = ETV6 (Homo sapiens, UniProt P41212 1-452)
ETV6, sequence (P41212 whole entry): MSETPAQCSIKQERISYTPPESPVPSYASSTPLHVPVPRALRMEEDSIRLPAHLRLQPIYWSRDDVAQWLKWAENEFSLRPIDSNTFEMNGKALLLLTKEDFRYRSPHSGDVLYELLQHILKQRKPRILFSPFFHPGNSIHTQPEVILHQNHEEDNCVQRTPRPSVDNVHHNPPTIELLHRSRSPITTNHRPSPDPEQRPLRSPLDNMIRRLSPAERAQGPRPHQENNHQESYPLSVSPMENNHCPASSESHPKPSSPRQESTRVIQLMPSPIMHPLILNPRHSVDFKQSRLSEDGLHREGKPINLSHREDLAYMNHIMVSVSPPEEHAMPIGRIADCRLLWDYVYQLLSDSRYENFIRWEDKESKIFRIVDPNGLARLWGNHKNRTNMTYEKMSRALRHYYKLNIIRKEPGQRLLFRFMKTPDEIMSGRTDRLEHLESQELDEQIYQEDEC
Method in brief: as §1

Sequence	binding signal (ERF)	binding signal (ETV3L)	binding signal (ETS2)	binding signal (SPDEF)	binding signal (ETV7)	binding signal (ELF5)	binding signal (ETV3)	binding signal (ETV6)
TCCTGA	1.26 fold enrichment (6-mer frequency, TF over GST control)	1.43 fold enrichment (6-mer frequency, TF over GST control)	1.59 fold enrichment (6-mer frequency, TF over GST control)	1.69 fold enrichment (6-mer frequency, TF over GST control)	1.32 fold enrichment (6-mer frequency, TF over GST control)	1.92 fold enrichment (6-mer frequency, TF over GST control)	1.71 fold enrichment (6-mer frequency, TF over GST control)	1.51 fold enrichment (6-mer frequency, TF over GST control)
TACATT	1.34 fold enrichment (6-mer frequency, TF over GST control)	1.18 fold enrichment (6-mer frequency, TF over GST control)	1.19 fold enrichment (6-mer frequency, TF over GST control)	1.18 fold enrichment (6-mer frequency, TF over GST control)	1.25 fold enrichment (6-mer frequency, TF over GST control)	1.22 fold enrichment (6-mer frequency, TF over GST control)	1.2 fold enrichment (6-mer frequency, TF over GST control)	1.29 fold enrichment (6-mer frequency, TF over GST control)
TGCACG	1.11 fold enrichment (6-mer frequency, TF over GST control)	1.1 fold enrichment (6-mer frequency, TF over GST control)	1.15 fold enrichment (6-mer frequency, TF over GST control)	1.11 fold enrichment (6-mer frequency, TF over GST control)	1.19 fold enrichment (6-mer frequency, TF over GST control)	1.02 fold enrichment (6-mer frequency, TF over GST control)	1.13 fold enrichment (6-mer frequency, TF over GST control)	1.06 fold enrichment (6-mer frequency, TF over GST control)
CAATTG	1.29 fold enrichment (6-mer frequency, TF over GST control)	1.2 fold enrichment (6-mer frequency, TF over GST control)	1.26 fold enrichment (6-mer frequency, TF over GST control)	1.12 fold enrichment (6-mer frequency, TF over GST control)	1.32 fold enrichment (6-mer frequency, TF over GST control)	1.21 fold enrichment (6-mer frequency, TF over GST control)	1.2 fold enrichment (6-mer frequency, TF over GST control)	1.23 fold enrichment (6-mer frequency, TF over GST control)
CTGTCC	1.28 fold enrichment (6-mer frequency, TF over GST control)	1.13 fold enrichment (6-mer frequency, TF over GST control)	1.33 fold enrichment (6-mer frequency, TF over GST control)	1.27 fold enrichment (6-mer frequency, TF over GST control)	1.28 fold enrichment (6-mer frequency, TF over GST control)	1.3 fold enrichment (6-mer frequency, TF over GST control)	1.14 fold enrichment (6-mer frequency, TF over GST control)	1.26 fold enrichment (6-mer frequency, TF over GST control)
CAAACC	1.06 fold enrichment (6-mer frequency, TF over GST control)	1.18 fold enrichment (6-mer frequency, TF over GST control)	1.09 fold enrichment (6-mer frequency, TF over GST control)	1.11 fold enrichment (6-mer frequency, TF over GST control)	1.02 fold enrichment (6-mer frequency, TF over GST control)	1.02 fold enrichment (6-mer frequency, TF over GST control)	1.11 fold enrichment (6-mer frequency, TF over GST control)	1.1 fold enrichment (6-mer frequency, TF over GST control)
TTTACC	1.21 fold enrichment (6-mer frequency, TF over GST control)	1.1 fold enrichment (6-mer frequency, TF over GST control)	1.28 fold enrichment (6-mer frequency, TF over GST control)	1.26 fold enrichment (6-mer frequency, TF over GST control)	1.45 fold enrichment (6-mer frequency, TF over GST control)	1.2 fold enrichment (6-mer frequency, TF over GST control)	1.36 fold enrichment (6-mer frequency, TF over GST control)	1.26 fold enrichment (6-mer frequency, TF over GST control)
ATACGG	1.28 fold enrichment (6-mer frequency, TF over GST control)	1.15 fold enrichment (6-mer frequency, TF over GST control)	1.22 fold enrichment (6-mer frequency, TF over GST control)	1.31 fold enrichment (6-mer frequency, TF over GST control)	1 fold enrichment (6-mer frequency, TF over GST control)	1.32 fold enrichment (6-mer frequency, TF over GST control)	1.31 fold enrichment (6-mer frequency, TF over GST control)	1.18 fold enrichment (6-mer frequency, TF over GST control)
